Data on 15 compounds can be found in the supplement of paper PMC6522484.

± gives the standard deviation of the averaged measurements.

Assay [1] concerns DLD1. Description: cell viability (CellTiter-Glo) relative to plate median (fraction of plate median); higher = more viable cells. Particulars: 5 µM; treatment time 24 h; reporter: 7TFP. A digest of the protocol:
(§1)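 After seeding in 384-well plates, colorectal cancer cell lines carrying stable lentiviral TCF/Wnt firefly luciferase reporters (7TFP or TCF4/Wnt) were left 24 h. Library compounds were then added at a final 5 µM for 24 h. A Tecan F500 reader measured firefly luciferase or CellTiterGlo luminescence on parallel plates, with each well normalised to the plate median by webcellHTS2 (additive, no log transformation), and two independent replicates averaged.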
On the technique in general: ATP-based viability assays read luminescence as a measure of living cells.

The test system of the next assay is HCT116. Described as above. The settings on record: 5 µM; treatment time 24 h; reporter: TCF4/Wnt. A digest of the protocol: as §1
For assay [2], the system named is SW480. The assay is described as above. Particulars: 5 µM; treatment time 24 h; reporter: 7TFP. Summed up: as §1
Assay [3] concerns DLD1. In words: TCF/Wnt firefly luciferase reporter signal relative to plate median (fraction of plate median); higher = higher Wnt reporter signal. The settings on record: 5 µM; treatment time 24 h; reporter: 7TFP. Summed up:
as §1
(In general: Reporter assays use an easily measured gene product as a stand-in for the process of interest.)

The test system of assay [4] is SW480. Described as above. The settings on record: 5 µM; treatment time 24 h; reporter: 7TFP. A digest of the protocol: as §1

`NC(=O)C[S+]([O-])C(c1ccccc1)c1ccccc1` (stereo not given): the cell viability in the assay on DLD1 [1] stood at 0.952 ± 0.12; in the assay with HCT116, 1.1 ± 0.05; in the assay with SW480 [2], 1.02 ± 0.014. For the same compound, the “TCF/Wnt firefly luciferase reporter signal” value with DLD1 [3] was found to be 1.08 ± 0.064; in the assay with SW480 [4], 1.02 ± 0.014.

For `CC1=C(O)C(=O)C=C2C1=CC=C1[C@@]2(C)CC[C@@]2(C)[C@@H]3C[C@](C)(C(=O)O)CC[C@]3(C)CC[C@]12C`, the cell viability with DLD1 [1] was 0.801 ± 0.11; in the assay on HCT116 it was 0.837 ± 0.065; in the assay with SW480 [2], 1 ± 0.012. In addition, the entries for the “TCF/Wnt firefly luciferase reporter signal” value in the assay on DLD1 [3] and in the assay on SW480 [4] were 0.863 ± 0.083 and 0.787 ± 0.12, respectively.

Regarding `COc1cccc2c1cc([N+](=O)[O-])c1c(C(=O)O)cc3c(c12)OCO3`, the values for the cell viability with DLD1 [1], in the assay on HCT116 and with SW480 [2] were 0.983 ± 0.052, 1.06 ± 0.098 and 1.01 ± 0.018, respectively. Moreover, the “TCF/Wnt firefly luciferase reporter signal” value with DLD1 [3] amounted to 1.28 ± 0.12; with SW480 [4] it was 1.1 ± 0.13.

Take `CC1CC(Cl)CCC1C(=O)OC(C)(C)C` (stereo not given): the cell viability was found to be 0.973 ± 0.052 in the assay on DLD1 [1], 1.045 ± 0.0071 in the assay on HCT116 and 0.956 ± 0.025 in the assay on SW480 [2]. Further, the entries for the “TCF/Wnt firefly luciferase reporter signal” value with DLD1 [3] and in the assay with SW480 [4] were 0.976 ± 0.034 and 0.989 ± 0.03, respectively.

In the case of `CC(=O)Nc1cc([As](=O)(O)O)ccc1O`, the cell viability stood at 1.04 ± 0.064 in the assay with DLD1 [1], 0.994 ± 0.023 with HCT116 and 1.02 with SW480 [2]. Further, the figures for the “TCF/Wnt firefly luciferase reporter signal” value with DLD1 [3] and in the assay with SW480 [4] were 1.13 ± 0.085 and 0.973 ± 0.038, respectively.

As for `C[C@@H]1CC[C@]2(NC1)O[C@H]1C[C@H]3[C@@H]4CC=C5C[C@@H](O)CC[C@]5(C)[C@H]4CC[C@]3(C)[C@H]1[C@@H]2C`, the values for the cell viability with DLD1 [1], in the assay with HCT116 and with SW480 [2] were 0.943 ± 0.011, 0.904 ± 0.035 and 0.957 ± 0.044, respectively. The “TCF/Wnt firefly luciferase reporter signal” value with DLD1 [3] stood at 0.963 ± 0.037; in the assay with SW480 [4] it was 0.978 ± 0.016.

As to `CC(=O)[C@H]1CC[C@H]2[C@@H]3CC[C@H]4C[C@H](O)CC[C@]4(C)[C@H]3CC[C@]12C`, the cell viability with DLD1 [1] was determined as 0.966 ± 0.049; in the assay on HCT116, 0.97 ± 0.0057; in the assay with SW480 [2] it was 0.99 ± 0.014. Also, the entries for the “TCF/Wnt firefly luciferase reporter signal” value with DLD1 [3] and in the assay with SW480 [4] were 0.902 ± 0.047 and 0.912 ± 0.059, respectively.

With `CC1NC(=O)C(NC(=O)c2cnc3ccccc3n2)COC(=O)C(C(C)C)N(C)C(=O)C2CSSCC(C(=O)N(C)C(C(C)C)C(=O)OCC(NC(=O)c3cnc4ccccc4n3)C(=O)NC(C)C(=O)N2C)N(C)C1=O` (stereo not given) [Triostin A], the cell viability in the assay on DLD1 [1] was determined as 0.968 ± 0.028; in the assay with HCT116, 0.984 ± 0.08; in the assay with SW480 [2], 0.992 ± 0.054. The “TCF/Wnt firefly luciferase reporter signal” value worked out at 0.941 ± 0.073 in the assay with DLD1 [3] and 0.871 ± 0.037 in the assay on SW480 [4].

As to `COc1cc2c3cc1Oc1c(OC)c(OC)cc4c1[C@@H](Cc1cccc(c1)Oc1ccc(c(O)c1)C[C@@H]3N(C)CC2)N(C)CC4`, the cell viability was 1.03 ± 0.045 in the assay on DLD1 [1], 1 ± 0.028 with HCT116 and 1.12 ± 0.05 in the assay with SW480 [2]. The figures for the “TCF/Wnt firefly luciferase reporter signal” value in the assay on DLD1 [3] and in the assay on SW480 [4] were 0.9605 ± 0.00071 and 1.12 ± 0.064, respectively.

`CCCC(C)C1(CC)C(=O)NC(=S)NC1=O` (stereo not given): the cell viability is 1.005 ± 0.0071 in the assay with DLD1 [1], 1.03 ± 0.11 with HCT116 and 1.02 ± 0.035 with SW480 [2]. In addition, the results for the “TCF/Wnt firefly luciferase reporter signal” value in the assay on DLD1 [3] and in the assay on SW480 [4] were 1.16 ± 0.15 and 0.974 ± 0.065, respectively.

Turning to `CC(=O)OC1CCC23C(=O)OC45CCC(C6=CC(=O)OC6)C4(C)CCC2C5CCC3(O)C1` (stereo not given), the cell viability was 0.688 ± 0.011 in the assay on DLD1 [1], 0.397 ± 0.066 in the assay on HCT116 and 0.7175 ± 0.0021 with SW480 [2]. In addition, the results for the “TCF/Wnt firefly luciferase reporter signal” value in the assay with DLD1 [3] and in the assay with SW480 [4] were 0.202 ± 0.05 and 0.389 ± 0.011, respectively.

For the compound `CC1(C)C(=O)[C@@H]2O[C@@H]2[C@@]2(C)C1C[C@@H](O)[C@]1(C)C2CC[C@@]2(C)[C@H](c3ccoc3)OC(=O)C3OC321` (stereo partly drawn) [1,2alpha-EPOXYDEACETOXYDIHYDROGEDUNIN], the cell viability in the assay on DLD1 [1] worked out at 1.01 ± 0.032; in the assay with HCT116, 1.12 ± 0.099; in the assay with SW480 [2], 1.01 ± 0.056. The “TCF/Wnt firefly luciferase reporter signal” value in the assay on DLD1 [3] stood at 0.962 ± 0.013; with SW480 [4], 0.957 ± 0.22.

As to `COc1ccc2c(c1O)-c1c(OC)c(OC)cc3c1[C@H](C2)N(C)CC3`, the values for the cell viability with DLD1 [1], in the assay on HCT116 and in the assay on SW480 [2] were 0.993 ± 0.067, 1.055 ± 0.0071 and 1 ± 0.035, respectively. For the same compound, the “TCF/Wnt firefly luciferase reporter signal” value was 0.885 ± 0.089 with DLD1 [3] and 0.926 ± 0.012 in the assay with SW480 [4].

On to `CCN1C[C@]2(COC)[C@H](O)C[C@H](OC)[C@@]34[C@@H]5C[C@@]6(O)[C@H](OC(=O)c7ccccc7)[C@@H]5[C@@](OC(C)=O)([C@@H]([C@H](OC)[C@H]23)[C@@H]14)[C@@H](O)[C@@H]6OC`, for which the cell viability was 0.943 ± 0.066 in the assay on DLD1 [1], 1.04 ± 0.05 in the assay with HCT116 and 1.02 ± 0.06 in the assay on SW480 [2]. For the same compound, the “TCF/Wnt firefly luciferase reporter signal” value in the assay on DLD1 [3] was determined as 0.931 ± 0.057; in the assay with SW480 [4], 0.955 ± 0.19.

In the case of `COc1cc([C@@H]2c3cc4c(cc3[C@H](O)[C@H]3COC(=O)[C@H]23)OCO4)cc(OC)c1OC`, the cell viability was 0.903 ± 0.091 with DLD1 [1], 0.552 ± 0.075 in the assay on HCT116 and 0.95 ± 0.14 with SW480 [2]. The results for the “TCF/Wnt firefly luciferase reporter signal” value in the assay with DLD1 [3] and in the assay with SW480 [4] were 0.831 ± 0.34 and 0.783 ± 0.061, respectively.
